Laboratory results reported in PubChem BioAssay AID1063 (University of Pittsburgh Molecular Library Screening Center, 2008).
Hit rate of the full screen: of about 200,000 compounds, about 18,000 (9%) were called active. Rule as the data show it: active = inhibition above about 50%; inactive = the rest. Only a selection was taken, and actives are over-represented in it overall.

Experiment: antileishmanial activity against promastigotes – primary screen (AID 1063);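 also: promastigotes grown with compound for 44 hours at 28 °C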
Settings: Leishmania major promastigotes, resazurin fluorescence viability; at 10 µM; hits give high values

SMILES | inhibition
N#Cc1nc(COc2ccc(-c3ccccc3)cc2)oc1NCc1cccnc1 | 7.49% (inactive)
CC(=O)Nc1ccc(Nc2c([N+](=O)[O-])cc(S(C)(=O)=O)cc2[N+](=O)[O-])cc1 | 10.8% (inactive)
O=C(Cc1ccc(F)cc1)N1CCN=C1SCc1cccc([N+](=O)[O-])c1 | 46.3% (inactive)
COc1ccc(NS(=O)(=O)c2ccc(O)c(C(=O)OCC(=O)NC3CCCCC3)c2)cc1 | -3.84% (inactive)
CCOC(=O)C1=C(CC)Nc2ccccc2N=C1N | -8.37% (inactive)
COc1ccc(/C=N/S(=O)(=O)c2ccccc2)cc1OC | 0.14% (inactive)
O=C(CSCc1ccc(Cl)cc1)N1CCN(Cc2ccc3c(c2)OCO3)CC1 | 90.7% (active)
O=C(CSc1nnnn1-c1ccc(O)cc1)N1N=C(c2ccc3ccccc3c2)CC1c1ccccc1 (stereo unspecified) | 99.8% (active)
CCOC(=O)N/N=C/c1cn(Cc2ccccc2Cl)c2ccccc12 | 83.9% (active)
CN(C)c1cc[n+](Cc2ccccc2)cc1 | -2.95% (inactive)
COCCCn1c(CCC(=O)O)ccc1-c1ccc(F)cc1 | 2.69% (inactive)
CCC(C)(C)NC(=O)C1c2ccccc2Oc2ccccc21 | 1.22% (inactive)
COCCNC(=O)C(c1ccc(O)cc1)N(C(=O)CCC(=O)Nc1nccs1)c1ccc(C)cc1 (stereo unspecified) | -10.6% (inactive)
CCN1CCN(c2cc3nc(C)n(Cc4ccccc4)c(=O)c3cc2NC(=O)c2ccccc2F)CC1 | 98.3% (active)
Cc1cc(/C=C2/NC(=O)NC2=O)c(C)n1-c1cccnc1 | 60.6% (active)
O=C(Cc1cc(=O)[nH][nH]1)N/N=C/c1ccccc1[N+](=O)[O-] | -6.04% (inactive)
CC(C)N(Cc1nc(-c2ccc3c(c2)OCO3)no1)CC1CCC(=O)N1 (stereo unspecified) | -6.4% (inactive)
COc1ccc(N2C(=O)/C(=C\c3ccco3)N=C2SCC(N)=O)cc1Cl | 51.5% (active)
CCOC(=O)C1CCN(c2ncnc3c2c(-c2ccccc2)cn3-c2ccc(C)cc2)CC1 | -6.27% (inactive)
O=C(NCCCN1CCOCC1)c1cnn2c(-c3ccccc3)cc(-c3ccccc3)nc12 | 19% (inactive)
COc1ccc(Nc2ncc(F)c(N3CCOCC3)n2)cc1 | 19.7% (inactive)
COc1ccc(Cl)cc1C(=O)NCC#N | -4% (inactive)
COCC1CCCN(Cc2nc(-c3ccc4c(c3)OCO4)no2)C1 (stereo unspecified) | 0.34% (inactive)
Nc1nnc(SCn2nnc3ccccc3c2=O)s1 | -7.44% (inactive)
Cc1cc(C)n(-c2ccc3nncn3n2)n1 | -5.45% (inactive)
C/C(=N\OCC(=O)Nc1ccc(Br)cc1)c1cccs1 | -1.5% (inactive)
